ELG1 genotox = qHTS screen for small molecules that induce genotoxicity in human embryonic kidney (HEK293T) cells expressing luciferase-tagged ELG1 | HEK293T ELG1-luciferase reporter, luminescence, 16 h | Potency, µM (highest dose often 46 µM), without a hit: top-dose activity change, positive = activation, usual class: activators | 330,000 tested, 1.3% active; also: % of control where 0% means no effect; nearly all actives have a fitted effect of over 60% in size
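Genotoxicity was scored as increased ELG1-luciferase reporter signal, measured by ONE-Glo luminescence (30 min, room temperature). Compound or vehicle exposure of the HEK293T reporter cells lasted 16 hr at 37°C.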
FLuc counter = qHTS profiling assay for firefly luciferase inhibitor/activator using purifed enzyme and Km concentrations of substrates (counterscreen for miR-21 project). purified FLuc, Km substrates, luminescence inhibition. Potency, µM (titrated, usually from 57.5 µM), for the others: top-dose activity change, negative = inhibition, most hits filed as inhibitors. Luciferin 4-monooxygenase (Photinus pyralis), P08659. 360,000 tested, 6.9% active. AID 588342, 2011;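 also: plate controls were vehicle for no effect and reference inhibitor for full effect; nearly all actives have a fitted effect of over 55% in size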
Target sequence (P08659 whole entry, looked up): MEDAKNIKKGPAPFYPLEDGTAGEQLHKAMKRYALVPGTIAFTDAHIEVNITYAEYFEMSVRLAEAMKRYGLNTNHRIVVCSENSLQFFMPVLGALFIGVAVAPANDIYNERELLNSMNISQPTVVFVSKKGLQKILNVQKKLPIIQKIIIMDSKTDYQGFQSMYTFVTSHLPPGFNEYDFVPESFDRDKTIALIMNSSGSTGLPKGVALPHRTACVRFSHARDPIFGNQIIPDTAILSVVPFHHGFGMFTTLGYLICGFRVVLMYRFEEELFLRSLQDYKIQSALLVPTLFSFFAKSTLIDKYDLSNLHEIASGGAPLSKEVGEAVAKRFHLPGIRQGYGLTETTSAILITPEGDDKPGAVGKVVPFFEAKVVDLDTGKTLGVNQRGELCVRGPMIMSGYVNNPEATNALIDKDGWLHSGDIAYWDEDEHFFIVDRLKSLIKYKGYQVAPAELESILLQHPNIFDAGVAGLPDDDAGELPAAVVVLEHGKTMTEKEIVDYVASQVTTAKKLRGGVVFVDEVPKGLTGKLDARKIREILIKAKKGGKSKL
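Purified P. pyralis luciferase, 10 nM final, with Km-level 10 uM D-luciferin and 10 uM ATP in 50 mM Tris acetate pH 7.5, 10 mM Mg acetate, 0.01% Tween-20, 0.05% BSA; 6-point qHTS titration about 60 µM downward; luminescence read.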
SMN2 splice up = qHTS Assay for Enhancers of SMN2 Splice Variant Expression; HEK293 SMN2-luciferase splicing reporter, luminescence, 30-36 h; Potency, µM (highest dose often 46.1 µM), without a hit: at the top dose activity change, positive = activation, most hits filed as activators; 210,000 tested, 2.8% active; AID 1458, 2008; also: % of control where 0% means no effect; nearly all actives have a fitted effect of over 55% in size
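qHTS luciferase splicing reporter: luminescence rises when SMN2 exon 7 is included in transfected HEK293 cells. Compound exposure lasted 30-36 h at 37C, with 4.5 mM final sodium butyrate as control, followed by a ONE-Glo read.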
Rab9 prom act = qHTS Assay for Rab9 Promoter Activators | Huh7 Rab9 promoter-luciferase reporter, luminescence, 24 h | Potency, µM (titrated, usually from 9.22 µM), without a hit: top-dose activation, negative = inhibition, most hits filed as activators | 320,000 tested, 2.8% active | AID 485297, 2010; also: % of control where 0% means no effect; nearly all actives have a fitted effect of over 60% in size
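Using Huh7 cells stably transfected with Rab9 promoter–luciferase, compounds were incubated 24 h at 37 °C, 5% CO2; luciferase luminescence was read 10 min after reagent addition.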
p53 reactivation = qHTS assay for re-activators of p53 using a Luc reporter; 320,000 tested, 0.063% active; Potency, µM (titrated, usually from 92.2 µM), for the others: top-dose activity change, positive = activation, most hits filed as activators; H1299 p53-A138V BP100-luciferase reporter, luminescence, 24 h; also: % of control where 0% means no effect; nearly all actives have a fitted effect of over 45% in size
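p53-null H1299 cells stably carrying temperature-sensitive p53-A138V and a BP100-luciferase reporter were pinned with compounds (4-point, 1:5 series) and held 24 hrs at 37 deg C. Luminescence was read 10 min after detection reagent.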
NPC1 promoter act = qHTS Assay for NPC1 Promoter Activators | Huh7 NPC1 promoter luciferase reporter, 24 h | Potency, µM (titrated, usually from 9.22 µM), for the others: at the highest dose activation, hits mostly activators | 320,000 tested, 2.4% active | AID 485313, 2010; also: % of control where 0% means no effect; nearly all actives have a fitted effect of over 60% in size
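Luciferase expression driven by the NPC1 promoter was measured in stably transfected Huh7 cells after a 24 h compound incubation, using a luciferase reagent and a luminescence read.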
The depositor's hits bear a star. Rows were chosen to be rich in hits. Some 7.4% of all compounds tested hit in one or more screens of this group. Calls follow the shape of the dose curve; as a rule, active = well fitted curve in the direction sought with a large enough effect; inconclusive = small, poorly fitted or top-dose-only effect, or another doubt; inactive = no such curve, though single readings can be large; an effect the other way counts as inactive or inconclusive. Potency is read from the fitted curve at half-maximal effect.

How did Cc1ccc(-c2nc(-c3ccccn3)no2)cc1[N+](=O)[O-] do in these assays?
ELG1 genotox: 2.06µM*; FLuc counter: 1.51µM*; Rab9 prom act: 0.316µM*; p53 reactivation: -12.1%; NPC1 promoter act: 0.316µM*

What do the screens show for `COc1ccc(OC)c(NC(=O)c2ccc(NC(C)=O)cc2)c1`?
ELG1 genotox: 0.4%; FLuc counter: -9.3%; Rab9 prom act: -2.1%; p53 reactivation: -11.3%; NPC1 promoter act: -2.2%

How did COC(=O)[C@@H]1C[C@@]2(O)[C@H](O)[C@H](O)[C@H](O)C[C@H]2N1Cc1c(F)cccc1Cl do in these assays?
SMN2 splice up: -6.3%

How did Cc1cccc(NC(=O)CCc2c(C)nc3c(c(C)nn3C(C)(C)C)c2C)c1C do in these assays?
FLuc counter: -13.0%; SMN2 splice up: -2.3%

What do the screens show for `Cc1cc2oc(C(=O)Nc3c(C(=O)Nc4ccccc4)oc4ccccc34)cc(=O)c2cc1C`?
FLuc counter: 2.5%; SMN2 splice up: 1.5%

What do the screens show for `C/C(=N\NC(=O)c1c(Br)c(C)nn1C)c1cccc(NC(=O)c2ccccc2F)c1`?
ELG1 genotox: 0.2%; FLuc counter: inconclusive; SMN2 splice up: 8.8%; Rab9 prom act: -0.2%; p53 reactivation: -9.3%; NPC1 promoter act: 1.7%

How did Cc1ccc2[nH]c3c(=O)n(CCC4=CCCCC4)cnc3c2c1 do in these assays?
ELG1 genotox: 4.8%; FLuc counter: -1.5%; SMN2 splice up: -3.2%; Rab9 prom act: 17.4%; p53 reactivation: 6.8%; NPC1 promoter act: 23.5%

Results for Cc1nnc(NC(=O)c2csc3c2CCCC3)s1 ?
ELG1 genotox: inconclusive; FLuc counter: inconclusive; SMN2 splice up: 22.3%; Rab9 prom act: 18.3%; p53 reactivation: -3.2%; NPC1 promoter act: 16.9%

Results for CCc1ccc(NC(=O)N(Cc2c[nH]c3ccccc23)C2CCCCC2)cc1 ?
FLuc counter: -2.4%; SMN2 splice up: 8.7%

Results for Cc1nn(CCOc2ccccc2)c(=O)n1-c1c(F)cccc1F ?
ELG1 genotox: inconclusive; FLuc counter: 23.9µM*; SMN2 splice up: 12.6µM*; Rab9 prom act: 3.98µM*; p53 reactivation: inconclusive; NPC1 promoter act: 2.82µM*

Results for CC(=O)Oc1ccc(N(C(C)=O)S(=O)(=O)c2ccc3ccccc3c2)cc1 ?
ELG1 genotox: -6.3%; FLuc counter: -10.7%; Rab9 prom act: 3.6%; p53 reactivation: -4.0%; NPC1 promoter act: -4.0%

How did COc1ccc(N/C=C\C(=O)c2ccc3ccccc3c2)cc1 do in these assays?
ELG1 genotox: 16.8%; FLuc counter: inconclusive; Rab9 prom act: 2.82µM*; NPC1 promoter act: 2µM*

What do the screens show for `Cc1cc(C)c(C#N)c(SCC(=O)Nc2ccc3c(c2)OCO3)n1`?
ELG1 genotox: 16.4µM*; FLuc counter: -10.0%; SMN2 splice up: 15.8µM*; Rab9 prom act: inconclusive; p53 reactivation: inconclusive; NPC1 promoter act: inconclusive

How did COc1ccccc1C(=O)Nc1cc(C)c(OCC(=O)N2CCOCC2)c(C)c1 do in these assays?
ELG1 genotox: 5.5%; FLuc counter: inconclusive; Rab9 prom act: 11.9%; p53 reactivation: 2.0%; NPC1 promoter act: -2.7%

How did CC(C)c1ccc(C2Sc3ccccc3NC3=C2C(=O)c2ccccc23)cc1 (stereo not given) do in these assays?
FLuc counter: 6.01µM*; SMN2 splice up: -27.2%

How did COc1ccc(-c2nc3sc(CCNC(=O)C(=O)Nc4ccc(OC)c(OC)c4)c(C)n3n2)cc1 do in these assays?
FLuc counter: 3.3%

How did CCOc1ccc(NC(=O)CCCc2nc(-c3cccc(OC)c3)no2)cc1 do in these assays?
FLuc counter: -15.2%; SMN2 splice up: -6.5%

What do the screens show for `O=C(CC(=O)Nc1cc(Cl)ccc1Cl)Nc1cc(Cl)ccc1Cl`?
ELG1 genotox: 2.5%; FLuc counter: 1.7%; Rab9 prom act: -4.2%; p53 reactivation: -1.9%; NPC1 promoter act: -1.5%

Results for Cc1ccc(Cl)c(Cn2cnc3c(cnn3C(C)(C)C)c2=O)c1F ?
ELG1 genotox: -1.4%; FLuc counter: inconclusive; Rab9 prom act: -4.4%; p53 reactivation: inconclusive; NPC1 promoter act: -3.8%

Results for Cc1c2cnn(-c3ccccc3)c(=O)c2c(C)n1C(C)C(=O)NCc1cccc(Br)c1 (stereo not given) ?
FLuc counter: -7.5%; SMN2 splice up: -30.5%

What do the screens show for `CC(=O)Nc1ccc(NC(=O)c2ccc(-c3ccccc3Cl)o2)cc1`?
ELG1 genotox: inconclusive; FLuc counter: -18.6%; Rab9 prom act: inconclusive; p53 reactivation: 0.5%; NPC1 promoter act: 6.3%

What do the screens show for `COc1ccc(NC(=O)c2ncn[nH]2)cc1`?
ELG1 genotox: 8.5%; FLuc counter: 15.1µM*; SMN2 splice up: 10.5%; Rab9 prom act: 21.9%; p53 reactivation: 11.3%; NPC1 promoter act: 13.9%

How did Cn1c(CCN2CCN(c3ccccc3)CC2)nc2cc(NC(=O)c3ccco3)ccc21 do in these assays?
ELG1 genotox: -6.2%; FLuc counter: -12.9%; SMN2 splice up: -14.2%; Rab9 prom act: 4.47µM*; p53 reactivation: 17.5%; NPC1 promoter act: 4.5%

Results for CCCC(=O)N1CCCC(c2nc(-c3cccc(OC)c3)no2)C1 (stereo not given) ?
ELG1 genotox: inconclusive; FLuc counter: 9.53µM*; SMN2 splice up: 11.2µM*; Rab9 prom act: 1.41µM*; p53 reactivation: inconclusive; NPC1 promoter act: 3.55µM*

Results for O=C(N/C(=C/c1ccccc1)C(=O)N1CCCCCC1)c1ccccc1 ?
ELG1 genotox: -3.7%; FLuc counter: -2.2%; SMN2 splice up: -24.9%; Rab9 prom act: 1.6%; p53 reactivation: -2.4%; NPC1 promoter act: -0.6%

Results for O=C(CCNc1ccccc1)c1cccc([N+](=O)[O-])c1 ?
ELG1 genotox: 4.9%; FLuc counter: -0.9%; Rab9 prom act: 3.6%; p53 reactivation: -32.1%; NPC1 promoter act: 0.7%

How did CC1CCC/C(=C\Nc2ccc3c(c2)OCO3)C1=O (stereo not given) do in these assays?
ELG1 genotox: 10.3µM*; FLuc counter: 8.49µM*; SMN2 splice up: inconclusive; Rab9 prom act: inconclusive; p53 reactivation: inconclusive; NPC1 promoter act: inconclusive

Results for CCCOc1ccc(-c2nonc2NC(=O)COc2ccc(C)cc2)cc1OCCC ?
FLuc counter: 1.2%; SMN2 splice up: -6.4%
